Source: PubChem BioAssay (National Center for Advancing Translational Sciences (NCATS))
MARV entry inh: inhibitors of Marburg virus binding or cell entry; Marburg virus pseudotyped entry inhibition, cell reporter; Potency, µM (top dose mostly 37.8 µM), most hits filed as inhibitors; 1.8% of 300,000 active; AID 540276; calls by dose curve; tested in HEK293 cells
LASV entry inh: Lassa virus entry inhibition; 1.2% of 300,000 active; Potency, µM (top dose mostly 37.9 µM), actives largely listed as inhibitors; Lassa virus pseudotype entry inhibition, cell reporter; calls by dose curve; tested in HEK293 cells; note: nearly all actives have a fitted effect of over 50% in size
FMDV inh: foot and mouth disease virus antiviral activity; FMDV antiviral cell-based qHTS; Potency, µM (highest dose often 57.9 µM), hits mostly inhibitors; 1.2% of 410,000 active; calls by dose curve; tested in HEK293T cells; note: read-out not given here; nearly all actives have a fitted effect of over 45% in size
Sm TGR block: inhibitors of Schistosoma mansoni thioredoxin glutathione reductase; Q962Y6; purified TGR, DTNB reduction, TNB absorbance 405 nm; Potency, µM (titrated, usually from 114 µM), most hits filed as inhibitors; 3% of 360,000 active; AID 485364; note: nearly all actives have a fitted effect of over 60% in size
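First, TGR (20 nM dispensed) and NADPH were mixed with compound. Second, a 15 min room-temperature incubation followed. Third, further NADPH and then DTNB were added to start the reaction. Finally, TNB absorbance was monitored kinetically.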
RE007 growth inh: less growth of the S. pombe RE007 Vpr strain. AID 651644. Potency, µM (doses to about 92.2 µM), actives largely listed as inhibitors. S. pombe RE007 Vpr strain, BacTiter-Glo ATP luminescence, 24 h. 0.21% of 360,000 active; active = well fitted falling curve with a large enough effect; inconclusive = small, poorly fitted or top-dose-only effect; inactive = no such curve, though single readings can be large or run the other way; note: nearly all actives have a fitted effect of over 50% in size
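Fission yeast RE007 carrying one integrated HIV-1 vpr copy, seeded at OD 0.01 in PMG+AL medium with 23 nL pinned compound. Grown 24 h at 30 degrees; viability read by BacTiter-Glo luminescence after 5 min.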
HCV inhibitor: blocks hepatitis C virus; Potency, µM (titrated, usually from 41.8 µM), hits mostly inhibitors; 3.4% of 340,000 active; Huh7.5.1 HCVcc-Cre infection, luciferase reporter, 44 h
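Antiviral activity was scored by luciferase reporter output from cells infected with HCVcc-Cre (~0.5 moi) in presence of compound, 44 h infection period, cells seeded 1,000/well 4 h prior.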
Numbers stand for hits. Compounds with a hit are over-represented: about 7.2% of the library has one in this group of screens. Unless noted, calls come from the whole dose curve; as a rule, active = well fitted curve in the direction sought with a large enough effect; inconclusive = small, poorly fitted or top-dose-only effect, or another doubt; inactive = no such curve, though single readings can be large; an effect the other way counts as inactive or inconclusive.

Screening COC(=O)C1=C(C)N(CCc2cc(OC)c(OC)c(OC)c2)C(=O)NC1c1ccc(Br)cc1 (configuration not stated) returned MARV entry inh inactive and LASV entry inh inactive.
COC(=O)c1cc2oc3ccccc3c2n1Cc1cc(C)ccc1C was read as MARV entry inh inactive, FMDV inh inactive and Sm TGR block inactive.
COc1ccccc1N1CCN(S(=O)(=O)CCNC(=O)COc2ccccc2F)CC1 was read as LASV entry inh inactive, FMDV inh inactive and Sm TGR block inactive.
Screening O=C(NCc1ccc2c(c1)OCO2)c1ccc(CS(=O)Cc2ccc(Cl)cc2)o1 (configuration not stated) returned MARV entry inh inactive, LASV entry inh inconclusive, FMDV inh inactive, Sm TGR block inconclusive, RE007 growth inh inactive and HCV inhibitor 11µM.
Cc1cc(NC(=O)N2CC=C(c3c[nH]c4ccccc34)CC2)ccc1Br was read as LASV entry inh inactive, FMDV inh inactive and Sm TGR block inactive.
COc1cc(OC)cc(C(=O)Nc2nc3ccc(S(C)(=O)=O)cc3s2)c1 was read as MARV entry inh inconclusive, LASV entry inh inactive, FMDV inh inactive, Sm TGR block inactive, RE007 growth inh inactive and HCV inhibitor inactive.
`COc1ccc(-n2nc([N+](=O)[O-])c(=NCCc3ccc(OC)c(OC)c3)n2O)cc1` gave MARV entry inh inconclusive, LASV entry inh inconclusive, FMDV inh inconclusive, Sm TGR block 35µM, RE007 growth inh inactive and HCV inhibitor 13µM.
`CCC1CCc2nc3sc(C(=O)Nc4cccc(F)c4)c(N)c3cc2C1` (configuration not stated) gave MARV entry inh inactive, LASV entry inh inactive, FMDV inh inactive and Sm TGR block inactive.
For COc1cc(C2NCC(c3ccc(Cl)cc3Cl)c3c2[nH]c2ccccc32)cc(OC)c1OC (configuration not stated) the results were MARV entry inh 16µM, LASV entry inh inconclusive, FMDV inh inactive, Sm TGR block inactive, RE007 growth inh inactive and HCV inhibitor inconclusive.
Screening Cc1ccc(N(CC2CO2)S(=O)(=O)c2ccc([N+](=O)[O-])cc2)cc1 (configuration not stated) returned MARV entry inh inactive, LASV entry inh inactive, FMDV inh inactive, Sm TGR block 32µM, RE007 growth inh inactive and HCV inhibitor inactive.
For c1ccc2c(c1)[nH]c1c(N3CCOCC3)ncnc12 the results were MARV entry inh inactive, LASV entry inh inactive, Sm TGR block inactive, RE007 growth inh inactive and HCV inhibitor inconclusive.
Screening COc1ccc(C)cc1NC(=O)COC(=O)c1c(C)nn(-c2ccccc2)c1C returned FMDV inh inconclusive, Sm TGR block inactive, RE007 growth inh inactive and HCV inhibitor 13µM.
`Cc1cccc(C)c1NC(=O)COC(=O)C1Cc2ccccc2CN1C(=O)c1ccccc1` (configuration not stated) gave MARV entry inh inactive, LASV entry inh inactive, FMDV inh inactive, Sm TGR block inactive, RE007 growth inh inactive and HCV inhibitor inactive.
COCCNC(=O)COC(=O)C1=Cc2ccccc2OC1 was read as MARV entry inh inconclusive, LASV entry inh inactive, FMDV inh inactive, Sm TGR block inactive, RE007 growth inh inactive and HCV inhibitor 12.6µM.
Screening CCOc1ccc(-c2ccc(SCC)nn2)cc1 returned MARV entry inh inconclusive, LASV entry inh inconclusive, FMDV inh inactive, RE007 growth inh inactive and HCV inhibitor inactive.
`COc1ccc(-c2nn(-c3ccccc3)cc2C(=O)Nc2nccs2)cc1` gave MARV entry inh inconclusive, LASV entry inh inactive, FMDV inh inconclusive, Sm TGR block inactive, RE007 growth inh inactive and HCV inhibitor inconclusive.
`CCCn1c(N)c(N2CCCCC2)c(=O)n(CC(=O)Nc2ccc(C(C)=O)cc2)c1=O` gave MARV entry inh inactive, LASV entry inh inactive, FMDV inh inactive, RE007 growth inh inactive and HCV inhibitor inactive.
`c1ccc2ncccc2c1` gave FMDV inh inactive, RE007 growth inh inactive and HCV inhibitor inactive.
CCN(CC)c1ccc2c(C)c(Cl)c(=O)oc2c1 was read as MARV entry inh inconclusive, LASV entry inh inconclusive, FMDV inh inactive, Sm TGR block inactive, RE007 growth inh inactive and HCV inhibitor inactive.
`O=C1NC(c2ccccc2)=N/C1=C/c1ccco1` gave MARV entry inh inconclusive, LASV entry inh inconclusive, FMDV inh inactive, Sm TGR block 50µM, RE007 growth inh inactive and HCV inhibitor inactive.
O=C(NNC(=O)C(c1ccccc1)c1ccccc1)c1ccccn1 was read as MARV entry inh 4.6µM, LASV entry inh inconclusive, FMDV inh inconclusive, Sm TGR block inactive, RE007 growth inh inactive and HCV inhibitor 6.3µM.
O=C1/C(=C/c2ccco2)SC(=S)N1CC1CCCO1 (configuration not stated) was read as MARV entry inh inactive, LASV entry inh inactive, FMDV inh inactive, Sm TGR block 20µM, RE007 growth inh inactive and HCV inhibitor inactive.
Screening CN1CCN(C2=Cc3ccc(Cl)cc3Sc3ccc(F)cc32)CC1 returned MARV entry inh 7.9µM, LASV entry inh inconclusive, FMDV inh inactive, Sm TGR block inactive, RE007 growth inh inconclusive and HCV inhibitor inconclusive.
Screening CC1=CC(c2ccccc2)n2nc(N3C(=O)c4ccccc4C3=O)nc2N1 (configuration not stated) returned MARV entry inh inactive, LASV entry inh inactive, FMDV inh inactive, Sm TGR block 35µM, RE007 growth inh inactive and HCV inhibitor inactive.
`Cc1cc(C)c2c(n1)SCCN2C(=O)Nc1ccc(C(=O)Nc2ccc(C(C)C)cc2)cc1` gave LASV entry inh inconclusive, FMDV inh inconclusive and Sm TGR block inactive.
`COc1ccc(CC(=O)Nc2nc(C(C)(C)C)cs2)cc1` gave MARV entry inh inconclusive, LASV entry inh 4.5µM, FMDV inh inconclusive, Sm TGR block inactive, RE007 growth inh inactive and HCV inhibitor 10µM.
Cc1ccc(Cn2nc(C)c(NC(=O)CSc3nc4c(c(C(F)(F)F)n3)CCc3ccccc3-4)c2C)cc1 was read as MARV entry inh inactive, LASV entry inh inactive, FMDV inh inconclusive, Sm TGR block inactive and HCV inhibitor inconclusive.
Screening COc1ccccc1N1CCN(c2ncnc3c2cnn3C)CC1 returned LASV entry inh inconclusive, FMDV inh inactive and Sm TGR block inactive.
`COc1ccccc1NC(=O)N1CCN(c2cccc(C(F)(F)F)c2)CC1` gave MARV entry inh inactive, LASV entry inh inactive, FMDV inh inconclusive, Sm TGR block inactive, RE007 growth inh inactive and HCV inhibitor 11µM.
For COc1ccc(CC(=O)Nc2nc(-c3cc(OC)ccc3OC)cs2)cc1 the results were MARV entry inh inconclusive, LASV entry inh inconclusive, FMDV inh inconclusive, Sm TGR block inactive, RE007 growth inh inactive and HCV inhibitor 13µM.
For CC(C)C1CC(CCNCc2ccc3c(c2)OCO3)(c2ccccc2)CCO1 (configuration not stated) the results were MARV entry inh 10µM, LASV entry inh inconclusive, FMDV inh inactive, Sm TGR block inactive, RE007 growth inh inactive and HCV inhibitor inactive.
Screening O=C(c1cc(C(F)(F)F)cc(C(F)(F)F)c1)N1CCC2(CC1)CCN(c1ccncc1)CC2 returned FMDV inh inactive.
